PubChem BioAssay (Tox21)
Inconclusive results are not listed. Active and inactive are the calls of the source. Unless noted, calls come from the whole dose curve.

Key:
[1] = Nuclear factor erythroid 2-related factor 2/antioxidant responsive element (Nrf2/ARE) small molecule agonists: qHTS cell viability counter screen in human keratinocytes (AID 1919968; active = well fitted curve in the direction sought with a large enough effect in the repeat runs; an effect the other way counts as inactive or inconclusive; note: nearly all actives have a fitted effect of over 55% in size)
Procedure, shortened: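 Stably transfected HaCaT (KeratinoSens), 1,500/well. Test agents in DMSO were applied for 23 h, 37 C/5% CO2. CellTiter-Fluor was incubated 1 h before the fluorescence read.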

[2] = Nuclear factor erythroid 2-related factor 2/antioxidant responsive element (Nrf2/ARE) small molecule agonists: luciferase reporter gene qHTS assay in human keratinocytes (AID 1919969); note: nearly all actives have a fitted effect of over 35% in size; note: potency is the fitted concentration of half-maximal effect
[3] = target: Gonadotropin-releasing hormone receptor (Homo sapiens) (UniProt P30968); test: Human gonadotropin-releasing hormone receptor (GnRHR) small molecule agonists, calcium flux assay in GnRHR-HEK293 cells (AID 1920063); note: nearly all actives have a fitted effect of over 35% in size
Procedure, shortened: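 Stable human GnRHR HEK293 line. 18 h plating, then calcium dye for 1 h at 37 C. Agonist-mode compound addition from DMSO stocks; fluorescence monitored 3 min.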

[4] = target: KiSS-1 receptor (Homo sapiens) (UniProt Q969F8); test: Human kisspeptin (KISS1R) small molecule agonists, calcium flux assay in KISS1R-HEK293 cells (AID 1920064; active = well fitted curve in the direction sought with a large enough effect in the repeat runs; an effect the other way counts as inactive or inconclusive)
Procedure, shortened: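 After overnight (18 h) culture at 37 C/5% CO2, human KISS1R-HEK293 cells received calcium dye for 1 h, then test compound; emission at 540 nm (excitation 480 nm) was tracked for 3 min.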

[5] = G protein-coupled receptor (GPCR) small molecule agonists, calcium flux assay: HEK293 wild type cell line counter screen (AID 1920065)
Procedure, shortened: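 Following 18 h incubation at 37 C/5% CO2, plates got calcium dye for 1 h; compounds, ATP or DMSO were then pinned in and fluorescence followed kinetically (480/540 nm).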

[6] = p53 small molecule agonists, cell-based qHTS assay with human liver microsomes: qHTS cell viability counter screen (AID 1963579); note: nearly all actives have a fitted effect of over 45% in size
Procedure, shortened: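 In this multiplexed counter screen, the reporter plates were subsequently treated with CellTiter-Glo so that cell viability, reflected by luminescence, could be recorded for p53RE-bla cells dosed 16 h with compounds under microsomal activation (HLM and NADPH).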

[7] = p53 small molecule agonists, cell-based qHTS assay with rat liver microsomes: qHTS cell viability counter screen (AID 1963580); note: nearly all actives have a fitted effect of over 45% in size
Procedure, shortened: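 Counter screen for cytotoxicity under metabolic activation: rat liver microsomes and NADPH, 0.5 mg/mL final each, added with compounds to p53RE-bla HCT-116 cells; 16 h at 37 C, then ATP luminescence read.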

[8] = p53 small molecule agonists, cell-based qHTS assay: qHTS cell viability counter screen (AID 1963581); note: nearly all actives have a fitted effect of over 45% in size
Procedure, shortened: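 qHTS counter screen: 16 h compound exposure at 37 C of p53RE-bla HCT-116 cells (4,000 per well, seeded 5 h prior), cell viability by ATP luminescence.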

[9] = target: 5-hydroxytryptamine receptor 2A (Homo sapiens) (UniProt P28223); test: 5-hydroxytryptamine receptor 2A (HTR2A) small molecule antagonists, cell-based qHTS assay (AID 1963586); note: nearly all actives have a fitted effect of over 45% in size
Procedure, shortened: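 CHO cells stably expressing human HTR2A were plated for 18 h at 37 C, then loaded with calcium dye for 1 h. Compounds were preincubated 5 min at room temperature before DOI (4 nM solution) was added. Kinetic fluorescence was read for 3 min.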

[10] = target: 5-hydroxytryptamine receptor 2A (Homo sapiens) (UniProt P28223); test: 5-hydroxytryptamine receptor 2A (HTR2A) small molecule agonists, cell-based qHTS assay (AID 1963587); note: nearly all actives have a fitted effect of over 30% in size
Procedure, shortened: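 HTR2A-CHO cells, plated 18 h at 37 C/5% CO2, dye-loaded 1 h at 37 C; compounds in DMSO added by pin tool (agonist mode). Intracellular calcium flux read as kinetic fluorescence on FDSS over 2 min at 1 s intervals.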

[11] = target: Muscarinic acetylcholine receptor M1 (Homo sapiens) (UniProt P11229); test: Cholinergic receptor muscarinic 1 (CHRM1) small molecule antagonists, cell-based qHTS assay (AID 1963588); note: nearly all actives have a fitted effect of over 40% in size
Procedure, shortened: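 Compounds were tested at 15 concentrations in three independent runs. Dye-loaded CHRM1-CHO cells were exposed 5 min at room temperature before stimulation by acetylcholine added at 50nM. Intracellular calcium was read kinetically on FDSS for 3 min.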

[12] = target: Muscarinic acetylcholine receptor M1 (Homo sapiens) (UniProt P11229); test: Cholinergic receptor muscarinic 1 (CHRM1) small molecule agonists, cell-based qHTS assay (AID 1963589); note: nearly all actives have a fitted effect of over 35% in size
Procedure, shortened: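 Kinetic fluorescence (1 s intervals) of calcium-sensitive dye in human M1 CHO cells after compound addition; cells pre-incubated 18 h at 37 C/5% CO2 and dye-loaded 1 h.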

[13] = cAMP Responsive Elements (CRE) small molecule agonists, cell-based qHTS assay (AID 1963590)
Procedure, shortened: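 Test agents in DMSO were incubated 3 h at 37 C/5% CO2 with CRE-bla HEK 293T cells seeded 18 h earlier; LiveBLAzer B/G FRET substrate was added and read after 2 h at room temperature.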

[14] = cAMP Responsive Elements (CRE) small molecule antagonists, cell-based qHTS assay (AID 1963591; active = well fitted inhibition curve with a large enough effect in the signal ratio in the repeat runs, not every such curve was filed as active; the % refers to the signal ratio)
Procedure, shortened: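 Reporter line CRE-bla HEK 293T in dialyzed-FBS DMEM; cells preincubated 18 h, treated 3 h with compound plus NKH477 (0.25 uM final); LiveBLAzer FRET, 2 h RT.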

[15] = target: Beta-2 adrenergic receptor (Homo sapiens) (UniProt P07550); test: Adrenergic beta2 receptor (ADRB2) small molecule antagonists, cell-based qHTS assay (AID 1963592); note: nearly all actives have a fitted effect of over 50% in size; note: potency is the fitted concentration of half-maximal effect; for activity change, negative = inhibition: series mostly up to about 92 µM
Procedure, shortened: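 Assay format: CHO-ADRB2 cells, 18-20hr seeding at 37C/5% CO2, then compound plus 1nM isoproterenol agonist mix for 0.5hr RT. Homogeneous time-resolved fluorescence cAMP detection after 1hr, expressed as 665/615 nm ratio.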

[16] = target: Beta-2 adrenergic receptor (Homo sapiens) (UniProt P07550); test: Adrenergic beta2 receptor (ADRB2) small molecule agonists, cell-based qHTS assay (AID 1963593);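 note: CHO cells stably overexpressing human ADRB2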
Procedure, shortened: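 CHO cells stably over-expressing ADRB2 were plated overnight at 37C, then dosed with compounds plus a stimulation mix containing 100uM IBMX and 25uM Ro-20-1724 for 0.5hr at room temperature. cAMP was measured by HTRF competition, 1hr.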

[17] = target: D(2) dopamine receptor (Homo sapiens) (UniProt P14416); test: Dopamine D2 receptor (DRD2) small molecule agonists, cell-based qHTS assay (AID 1963594); note: nearly all actives have a fitted effect of over 35% in size
Procedure, shortened: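 HEK293 cells stably expressing DRD2 were cultured 24 h at 37 C, then given Ro20-1724 (0.1 mM final) and compounds for 10 min at room temperature. NKH477 (200nM) was then added for 30 min. cAMP was read by HTRF.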

[18] = target: D(2) dopamine receptor (Homo sapiens) (UniProt P14416); test: Dopamine D2 receptor (DRD2) small molecule antagonists, cell-based qHTS assay (AID 1963595; active = well fitted inhibition curve with a large enough effect in the signal ratio in the repeat runs, with a control signal flat; the % refers to the signal ratio)
Procedure, shortened: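 Cells were plated and grown for 24 h at 37 °C. Ro20-1724 (0.1 mM final) went in first, then compound for 10 min. NKH477 (200 nM) with quinpirole (12 nM) followed for 30 min at RT, then HTRF detection reagents for 1 h.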
% is set by controls: 0 for no effect and ±100 for the full control effect.

Muscarinic acetylcholine receptor M1 (Homo sapiens), sequence (P11229 whole entry, looked up): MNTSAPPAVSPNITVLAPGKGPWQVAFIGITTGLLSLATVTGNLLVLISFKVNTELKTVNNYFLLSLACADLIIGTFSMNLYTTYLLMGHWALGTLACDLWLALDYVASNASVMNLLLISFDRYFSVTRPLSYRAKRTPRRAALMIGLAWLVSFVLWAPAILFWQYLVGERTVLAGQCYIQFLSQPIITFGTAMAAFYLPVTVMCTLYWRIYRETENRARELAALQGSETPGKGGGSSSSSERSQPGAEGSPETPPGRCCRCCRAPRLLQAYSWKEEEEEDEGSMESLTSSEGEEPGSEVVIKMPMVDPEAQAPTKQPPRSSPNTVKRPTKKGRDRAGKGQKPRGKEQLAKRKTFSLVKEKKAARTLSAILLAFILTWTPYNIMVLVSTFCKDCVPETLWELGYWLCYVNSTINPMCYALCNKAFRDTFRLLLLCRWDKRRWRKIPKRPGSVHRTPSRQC
Gonadotropin-releasing hormone receptor (Homo sapiens), sequence (P30968 whole entry, looked up): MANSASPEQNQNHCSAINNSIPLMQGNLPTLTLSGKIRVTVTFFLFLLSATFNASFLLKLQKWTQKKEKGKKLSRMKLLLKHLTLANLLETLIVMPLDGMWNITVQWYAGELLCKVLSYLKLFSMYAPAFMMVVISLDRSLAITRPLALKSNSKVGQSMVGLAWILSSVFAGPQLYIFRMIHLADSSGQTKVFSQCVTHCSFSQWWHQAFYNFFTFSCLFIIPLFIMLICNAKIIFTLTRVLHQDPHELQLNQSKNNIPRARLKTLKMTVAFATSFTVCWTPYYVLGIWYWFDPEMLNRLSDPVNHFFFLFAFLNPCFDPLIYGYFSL
5-hydroxytryptamine receptor 2A (Homo sapiens), sequence (P28223 whole entry, looked up): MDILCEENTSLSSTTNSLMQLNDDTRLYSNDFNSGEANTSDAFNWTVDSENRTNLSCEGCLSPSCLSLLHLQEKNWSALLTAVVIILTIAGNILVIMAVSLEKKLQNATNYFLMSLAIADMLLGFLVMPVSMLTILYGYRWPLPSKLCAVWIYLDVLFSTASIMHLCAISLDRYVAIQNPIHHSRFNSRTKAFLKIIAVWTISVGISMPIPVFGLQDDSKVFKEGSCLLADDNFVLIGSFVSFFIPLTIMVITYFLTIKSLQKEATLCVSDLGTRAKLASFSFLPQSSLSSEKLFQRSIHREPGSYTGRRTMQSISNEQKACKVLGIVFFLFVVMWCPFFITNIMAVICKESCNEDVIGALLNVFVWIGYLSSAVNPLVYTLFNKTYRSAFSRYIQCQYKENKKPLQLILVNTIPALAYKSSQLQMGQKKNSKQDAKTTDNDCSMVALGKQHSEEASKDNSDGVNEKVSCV
KiSS-1 receptor (Homo sapiens), sequence (Q969F8 whole entry, looked up): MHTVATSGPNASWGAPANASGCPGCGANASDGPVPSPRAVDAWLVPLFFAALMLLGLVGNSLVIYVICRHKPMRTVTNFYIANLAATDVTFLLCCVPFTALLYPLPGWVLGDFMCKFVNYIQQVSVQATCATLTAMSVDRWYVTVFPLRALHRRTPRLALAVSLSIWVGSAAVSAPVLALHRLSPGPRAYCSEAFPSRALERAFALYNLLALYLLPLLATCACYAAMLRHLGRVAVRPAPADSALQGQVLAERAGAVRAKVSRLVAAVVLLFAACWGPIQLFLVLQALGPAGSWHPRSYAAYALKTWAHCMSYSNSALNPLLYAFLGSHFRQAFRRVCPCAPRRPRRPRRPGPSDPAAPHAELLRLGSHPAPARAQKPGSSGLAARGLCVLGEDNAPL
D(2) dopamine receptor (Homo sapiens), sequence (P14416 whole entry, looked up): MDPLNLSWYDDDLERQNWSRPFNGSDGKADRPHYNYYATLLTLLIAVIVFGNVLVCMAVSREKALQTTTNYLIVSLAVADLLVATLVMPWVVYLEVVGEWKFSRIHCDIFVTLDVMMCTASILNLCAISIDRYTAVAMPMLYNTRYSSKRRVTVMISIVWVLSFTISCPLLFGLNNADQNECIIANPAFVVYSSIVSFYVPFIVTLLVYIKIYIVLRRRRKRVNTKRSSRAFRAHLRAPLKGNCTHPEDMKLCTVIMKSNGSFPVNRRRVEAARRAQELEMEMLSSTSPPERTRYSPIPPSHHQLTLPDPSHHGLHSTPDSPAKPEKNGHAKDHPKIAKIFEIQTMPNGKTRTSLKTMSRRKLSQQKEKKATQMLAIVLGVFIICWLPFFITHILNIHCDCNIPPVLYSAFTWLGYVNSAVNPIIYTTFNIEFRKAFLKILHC
Beta-2 adrenergic receptor (Homo sapiens), sequence (P07550 whole entry, looked up): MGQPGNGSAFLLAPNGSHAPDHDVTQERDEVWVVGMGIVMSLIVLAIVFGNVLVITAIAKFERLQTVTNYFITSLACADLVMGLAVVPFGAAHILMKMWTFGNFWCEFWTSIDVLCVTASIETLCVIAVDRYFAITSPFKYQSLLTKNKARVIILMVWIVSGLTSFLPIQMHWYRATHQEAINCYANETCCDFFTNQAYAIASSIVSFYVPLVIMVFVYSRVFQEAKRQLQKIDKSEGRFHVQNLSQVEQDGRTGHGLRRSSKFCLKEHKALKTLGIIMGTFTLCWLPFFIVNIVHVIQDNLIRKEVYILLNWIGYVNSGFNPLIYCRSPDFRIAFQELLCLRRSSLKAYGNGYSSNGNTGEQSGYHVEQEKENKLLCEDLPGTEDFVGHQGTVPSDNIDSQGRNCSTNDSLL

O=C(O)CNC(=O)CNC(=O)CNC(=O)CSC(=O)c1ccccc1
inactive: Potency [1] | Potency [2] | Potency [3] | Potency [4] | Potency [5] | Potency [6] | Potency [7] | Potency [8] | Potency [9] | Potency [10] | Potency [11] | Potency [12] | Potency [13] | Potency [14] | Potency [15] | Potency [16] | Potency [17] | Potency [18]

NCCCN(CCO)CCO
inactive: Potency [1] | Potency [2] | Potency [3] | Potency [4] | Potency [5] | Potency [6] | Potency [7] | Potency [8] | Potency [9] | Potency [10] | Potency [11] | Potency [12] | Potency [13] | Potency [14] | Potency [16] | Potency [17] | Potency [18]
active: Potency [15] 0.217 µM

COC(=O)CC(=O)C(C)(C)C
inactive: Potency [1] | Potency [2] | Potency [3] | Potency [4] | Potency [5] | Potency [6] | Potency [7] | Potency [8] | Potency [9] | Potency [10] | Potency [11] | Potency [12] | Potency [13] | Potency [14] | Potency [15] | Potency [16] | Potency [17] | Potency [18]

O=C(O)Cc1ccc(OCCNC[C@H](O)c2ccccc2)cc1
inactive: Potency [1] | Potency [3] | Potency [4] | Potency [5] | Potency [6] | Potency [7] | Potency [8] | Potency [9] | Potency [10] | Potency [11] | Potency [12] | Potency [13] | Potency [14] | Potency [15] | Potency [18]
active: Potency [2] 33.5 µM

O=c1c2ccccc2oc2ccccc12
inactive: Potency [1] | Potency [2] | Potency [3] | Potency [4] | Potency [5] | Potency [6] | Potency [7] | Potency [8] | Potency [9] | Potency [10] | Potency [11] | Potency [12] | Potency [13] | Potency [14] | Potency [16] | Potency [17] | Potency [18]

CC(C)COC(=O)CCCCC(=O)OCC(C)C
inactive: Potency [1] | Potency [2] | Potency [3] | Potency [4] | Potency [5] | Potency [6] | Potency [7] | Potency [8] | Potency [9] | Potency [10] | Potency [11] | Potency [12] | Potency [13] | Potency [14] | Potency [15] | Potency [17] | Potency [18]

C1CCCCCCCCCCC1
inactive: activity change, negative = cytotoxicity [1] 0.761% [at 19 µM] | activity, positive = activation [2] -8.94% [at 19 µM] | activity change [3] -0.293% [at 11.8 µM, active compounds read high] | activation [4] 1.26% [at 15.8 µM] | activation [5] -0.978% [at 11.8 µM] | activity change, negative = cytotoxicity [6] -2.12% [at 13.5 µM] | activity change, negative = cytotoxicity [7] 0.482% [at 13.5 µM] | activity change, negative = cytotoxicity [8] 9.85% [at 13.5 µM] | activity, negative = inhibition [9] -15.5% [at 12.7 µM] | activation [10] -0.851% [at 15.9 µM] | activity, negative = inhibition [11] 10.4% [at 12.6 µM] | activation [12] -0.458% [at 15.8 µM] | activation [13] -0.929% [at 19 µM] | activity change, negative = inhibition [14] -1.59% [at 18.9 µM] | activity change, negative = inhibition [15] 0.327% [at 19 µM] | activation [17] -2.66% [at 19 µM] | activity change, negative = inhibition [18] -0.815% [at 18.9 µM]

CC(C)CCC(=O)CCC(C)C
inactive: Potency [1] | Potency [2] | Potency [3] | Potency [4] | Potency [5] | Potency [6] | Potency [7] | Potency [8] | Potency [9] | Potency [10] | Potency [11] | Potency [12] | Potency [13] | Potency [14] | Potency [15] | Potency [17] | Potency [18]

CCCCCCCCCCCCC1CO1 (centres undefined)
inactive: Potency [1] | Potency [2] | Potency [3] | Potency [4] | Potency [5] | Potency [6] | Potency [7] | Potency [8] | Potency [9] | Potency [10] | Potency [11] | Potency [12] | Potency [13] | Potency [14] | Potency [15] | Potency [18]

CCC(=O)C1CC(C(C)C)CC=C1C (centres undefined)
inactive: Potency [1] | Potency [2] | Potency [3] | Potency [4] | Potency [5] | Potency [6] | Potency [7] | Potency [8] | Potency [9] | Potency [10] | Potency [11] | Potency [12] | Potency [13] | Potency [14] | Potency [15] | Potency [17] | Potency [18]

CC(=O)c1ccc(C)cc1
inactive: Potency [1] | Potency [2] | Potency [3] | Potency [4] | Potency [5] | Potency [6] | Potency [7] | Potency [8] | Potency [9] | Potency [10] | Potency [11] | Potency [12] | Potency [13] | Potency [14] | Potency [15] | Potency [17] | Potency [18]

Cc1ccc(C)c([N+](=O)[O-])c1
inactive: Potency [1] | Potency [2] | Potency [3] | Potency [4] | Potency [5] | Potency [6] | Potency [7] | Potency [8] | Potency [9] | Potency [10] | Potency [11] | Potency [12] | Potency [13] | Potency [14] | Potency [15] | Potency [17] | Potency [18]

CCCNCCC
inactive: Potency [1] | Potency [2] | Potency [3] | Potency [4] | Potency [5] | Potency [6] | Potency [7] | Potency [8] | Potency [9] | Potency [10] | Potency [11] | Potency [12] | Potency [13] | Potency [14] | Potency [15] | Potency [17] | Potency [18]

CC1(C)SC(C)(C)SC(C)(C)S1
inactive: Potency [1] | Potency [2] | Potency [3] | Potency [4] | Potency [5] | Potency [6] | Potency [7] | Potency [8] | Potency [9] | Potency [10] | Potency [11] | Potency [12] | Potency [13] | Potency [14] | Potency [16] | Potency [17] | Potency [18]
